Assay results: PubChem BioAssay (NCI)
Compounds without any hit were thinned out: in the full panel of roughly 83,000, 20% have a hit.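 Assay: single dose, 48 h. Readout: percent growth (0 = no net growth; negative = cell death). Active: <10.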 Values without a mark were called inactive. Active and inactive are the calls of the source.

What follows are compounds tested on OVCAR-5 ovarian (assay: NCI-60 one-dose screen, 48 h (100 = growth as untreated, 0 = no growth, -100 = all killed)). Conditions: 10 µM unless noted.

Row | Structure (SMILES) | growth
1 | O=c1[nH]c2ccc(Cl)cc2cc1CSc1ccccc1Nc1nccc(-c2ccc(Cl)cc2)n1 | 114%
2 | CC(C)(C)OC(=O)N1C(=O)c2c(c3c4ccccc4[nH]c3c3ccc4ccccc4c23)C1=O | 63.8%
3 | CNC(=O)c1cc(-c2ccc(NC(=O)Nc3ccc(N4CCN(C)CC4)c(C(F)(F)F)c3)cc2)nc2cccnc12 | -88.6% (active)
4 | C/C(=N/NC(N)=S)c1ccc(Nc2nc(SCC(C)C)nc(-c3ccc(F)cc3)c2C#N)cc1 | 29.2%
5 | CCCCN1C(=O)/C(=c2\sc3n(c2=O)C2C(NN=3)N(CC)C(=O)N2CC)c2cc(Cl)ccc21 (stereo not drawn) | 92.7%
6 | COc1cc(-c2nc3ccc(-c4nnc(SCC(=O)Nc5ccc(C(C)=O)cc5)o4)cc3[nH]2)cc(OC)c1OC | 99.9%
7 | N#Cc1c(-c2ccc(Cl)cc2)nc(SCc2ccc(F)cc2)nc1N1CCNCC1 | 86%
8 | Cn1cc(-c2cc(N)n3nc(-c4cn(C)c5ccc(Br)cc45)cc3n2)c2cc(Br)ccc21 | 100%
9 | Cc1cc(C(=O)Nc2sc3c(c2C(N)=O)CCC(=O)C3)ccc1OCCN1CCCCC1 | 119%
10 | NS(=O)(=O)c1ccc(Nc2nc(SCC(=O)c3ccc(Cl)cc3)nc3ccccc23)cc1 | 100%
11 | CC(C)(C)Nc1nc2c(OCCc3ccccc3)cccn2c1-c1ccc(O)cc1 | 70.2%
12 | CCOc1ccc2nc(NC(=O)c3ccc(C(F)(F)F)cc3)sc2c1 | 105%
13 | N#Cc1c(-c2ccc(Cl)cc2)nc(SCc2ccc([N+](=O)[O-])cc2)nc1N1CCNCC1 | 3.39% (active)
14 | Cc1cccc(/C=C/c2nn3c(-c4ccco4)nnc3s2)c1 | 98.2%
15 | Cc1sc2c(c1C)c(=O)nc1c(-c3nc(-c4ccc(F)cc4)no3)n[nH]n12 | 103%
16 | C[C@@H]1CN(c2ccc3ncc(C#Cc4cncc(C(=O)Nc5ccc(CN6CCN(C)CC6)c(C(F)(F)F)c5)c4)n3n2)C[C@H](C)O1 | -35.4% (active)
17 | Nc1c(C(=O)Nc2ccc(Cl)cc2)sc2nc(-c3cnccn3)cc(-c3cccs3)c12 | 66.2%
18 | O=c1[nH]c2ccccc2cc1CSc1ccccc1Nc1nccc(-c2ccc(C(F)(F)F)cc2)n1 | 103%
19 | Cc1c(Nc2nnc(SCC(=O)Nc3sc4c(c3C#N)CCCC4)s2)c(=O)n(-c2ccccc2)n1C | 114%

Row | Structure (SMILES) | growth
20 | CS(=O)(=O)c1ccc(-c2nc3ccccn3c2C=Nc2ccc(Cl)cc2)cc1 | 83.6%
21 | N[C@@H](Cc1cn(-c2c3ccccc3nc3ccccc23)nn1)C(=O)O | 99.2%
22 | CC(C)(C)Nc1nc2c(OCCc3ccccc3)cccn2c1-c1cccc(F)c1 | 14.2%
23 | CCN1C(=S)N(c2ccccc2)C2NC(=O)N(/N=C/C=C/c3ccccc3OC)C21 (stereo not drawn) | 97.7%
24 | CCOC(=O)c1csc(NC(=O)CSc2nc3sc4c(c3c(=O)n2-c2ccc(Cl)cc2)CCCC4)n1 | 97.9%
25 | Cc1ccc(CNS(=O)(=O)/N=C2\NC(=O)NC2=C(Cl)Cl)cc1 | 96.7%
26 | CO/N=C1\CCc2c(sc(NC(=O)c3cccc(C(F)(F)F)c3)c2C(N)=O)C1 | 41.4%
27 | O=C(CSc1nc2sc3c(c2c(=O)n1-c1ccc(Cl)cc1)CCCC3)N/N=C/c1ccc(F)cc1 | 106%
28 | CN1CCN(Cc2ccc(NC(=O)c3cncc(C#Cc4cnc5[nH]ncc5c4)c3)cc2C(F)(F)F)CC1 | 41.6%
29 | CC(C)(C)Nc1nc2c(OCCc3ccccc3)cccn2c1-c1ccc(Cl)cc1 | 29.4%
30 | N#Cc1c(-c2ccc(Cl)cc2)nc(SCc2ccccc2)nc1N1CCNCC1 | 92.1%
31 | COc1ccc(/C=C/C(=O)c2ccc(NC(=O)CSc3nnc(-c4ccc5nc(-c6ccc(Cl)cc6)[nH]c5c4)o3)cc2)cc1 | 107%
32 | CC(=O)Nc1cc(F)cc(-c2ccc3[nH]cc(-c4ccccc4)c3n2)c1 | 27.4%
33 | C=CCSc1ccc2c(c1)C(N1CCNCC1)=Nc1ccccc1O2 | 85.4% [8.25 µM]
34 | Fc1ccc(-c2nc(C(Cl)Cl)nc3cc(-c4ccccc4)nn23)cc1 | -12.3% (active)
35 | COc1ccc(NC2=C(Cl)C(=O)C(C)=C(C)C2=O)cc1OC | 103%
36 | O=C1[C@H]2Cc3c([nH]c4ccccc34)[C@@H](c3ccc(Br)cc3)N2C(=O)CN1C1CCN(Cc2ccccc2)CC1 | 65%
37 | Cn1c(SCC(=O)c2cccs2)nc2ccccc2c1=O | 109%
38 | C/C(=C(/c1ccc(Cl)cc1)c1ccc(OCCN)cc1)c1ccc(C)cc1 | 101%
